This passage reports inhibition results from PubChem BioAssay AID1376 (SRMLSC, 2008).

Each structure is given as a SMILES string. In all, about 220,000 compounds went through this assay and about 530 (0.24%) were called active. The full list was thinned out, with actives kept by preference. Measured potencies and affinities stand elsewhere. Unmarked numbers belong to inactive results. Cut-off read from the data, not from the text of the source: active = inhibition above about 13%; inconclusive = no clear call, values can overlap the other calls; inactive = below that.

Bifunctional protein GlmU (Mycobacterium tuberculosis (strain ATCC 25618 / H37Rv)), sequence (P9WMN3 whole entry, looked up): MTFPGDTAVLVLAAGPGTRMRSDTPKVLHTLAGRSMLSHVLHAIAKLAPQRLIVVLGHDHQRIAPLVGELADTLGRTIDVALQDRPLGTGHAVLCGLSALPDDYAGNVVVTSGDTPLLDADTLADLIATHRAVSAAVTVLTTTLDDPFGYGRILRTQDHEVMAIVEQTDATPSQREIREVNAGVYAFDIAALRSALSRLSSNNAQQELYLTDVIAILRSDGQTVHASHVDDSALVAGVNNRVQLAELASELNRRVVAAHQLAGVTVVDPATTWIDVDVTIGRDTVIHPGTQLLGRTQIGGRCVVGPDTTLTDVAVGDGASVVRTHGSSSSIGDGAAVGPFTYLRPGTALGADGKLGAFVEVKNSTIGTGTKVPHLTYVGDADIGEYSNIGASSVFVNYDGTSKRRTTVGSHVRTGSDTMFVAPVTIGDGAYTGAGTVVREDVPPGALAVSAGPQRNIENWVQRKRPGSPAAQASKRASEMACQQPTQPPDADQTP

This assay addresses Bifunctional protein GlmU (Mycobacterium tuberculosis (strain ATCC 25618 / H37Rv)) (UniProt P9WMN3). Kind of assay: inhibition of mycobacterial GlmU enzyme – biochemical, glucosamine-1-phosphate acetyltransferase (AID 1376).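 Note: 0% = complete reaction with vehicle and 100% = reaction without substrate.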 To be noted: M. tuberculosis GlmU acetyltransferase enzyme assay; hits give high values;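 tested at 30 µM in the primary screen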.
With `CCCCNC(=O)CNC(=S)N(Cc1ccccc1)Cc1cccs1`, the inhibition was 4.12%.

Turning to `O=C(Nc1cccc(Cl)c1)Nc1nnc(CSCCOc2ccc(Cl)cc2)s1`, the inhibition was -7.81%.

Consider `COCCn1cnnc1SCC(=O)Nc1cccc(S(=O)(=O)N2CCCCCC2)c1`, for which the inhibition was 1.58%.

For the compound `COc1ccc(-c2noc(C3CCCN(S(=O)(=O)c4cccc(Cl)c4C)C3)n2)cc1OC` (stereo not given), the inhibition was 1.44%.

As to `CC(=O)c1cc(F)c(N2CCN(C(=O)COc3ccccc3F)CC2)cc1C`, the inhibition was 1.65%.

Regarding `O=C1S/C(=C\C=C\c2ccco2)C(=O)N1c1ccc(O)cc1`, the inhibition was 11.9%.

Regarding `CCCNC(=O)c1cc(-c2ccc(OC)cc2)n(CCCOC)c1C`, the inhibition was 4.42%.

In the case of `Cc1cccc(CSc2nc3c(cc2C#N)CN(C)CC3)c1`, the inhibition was -4.03%.

For `CCn1c(C)nc2cc(C(=O)N/N=C/c3cccc(O)c3O)ccc21`, the inhibition was -2.26%.

As to `O=C1CC(c2ccccc2)Cc2nc3nc(C(F)(F)F)nn3cc21` (stereo not given), the inhibition is 2.78%.

`O=C(Nc1cccc(NC(=O)c2nccc3ccccc23)c1)c1ccco1`: the inhibition is -1.26%.

With `COc1ccc(C2NC(=S)NC(C)=C2C(=O)Nc2ccccn2)cc1` (stereo not given), the inhibition is 2.34%.

Take `CN1CCc2nc(SCc3cccc(Br)c3)c(C#N)cc2C1`: the inhibition is 13% (active).

Turning to `CCOC(=O)c1[nH]c(=O)[nH]c1CN(Cc1ccco1)Cc1[nH]c(=O)[nH]c1C(=O)OCC`, the inhibition was 2.03%.

`CC(=O)NC(CCS(C)(=O)=O)C(=O)Nc1ccc(Oc2ccccc2)cc1` (stereo not given): the inhibition was -3.46%.

Take `CCc1cccc(NC(=O)CCS(=O)(=O)c2cccc3nonc23)c1`: the inhibition is 0.23%.

For `Cc1cc(N2CCN(C(=O)c3ccco3)CC2)n2nc(-c3cccc(F)c3)cc2n1`, the inhibition was -0.85%.

Turning to `Cc1cc(N2CCC(C(=O)NC3CC3)CC2)nc(-c2ccccc2)n1`, the inhibition was 1.37%.

In the case of `COc1ccc2nc3sc(C(=O)NCCCN4CCc5ccccc5C4)cc3cc2c1`, the inhibition was 5.05%.

In the case of `CCOC(=O)NC(NCc1ccccc1)(C(F)(F)F)C(F)(F)F`, the inhibition is -2.58%.

For the compound `CCn1c(CSc2nc3ccccc3s2)nnc1SCC(N)=O`, the inhibition was 1.32%.

Take `O=C(N/N=C/c1ccc(-c2cccc([N+](=O)[O-])c2)o1)c1ccccc1O`: the inhibition was 0.51%.

For `O=C(O)c1c2c(nc3ccccc13)/C(=C/c1ccc(O)cc1)CCC2`, the inhibition was -1.41%.

Consider `CSc1ccc(/C=N/Nc2cccc(C(=O)O)c2)cc1`, for which the inhibition is 35.4% (active).

On to `Cc1c(Cl)c([N+](=O)[O-])nn1CCCC(=O)Nc1c(Cl)cccc1Cl`, for which the inhibition was 13.8% (active).

In the case of `C/C(=N\NC(=O)c1ccc(F)cc1)c1cccc(NC(=O)c2ccco2)c1`, the inhibition is 1.13%.

As for `C#CCOc1ccc2c(C)cc(=O)oc2c1`, the inhibition was 13.2% (active).

Take `Cc1noc(NS(=O)(=O)c2ccc(N/C=C\C(=O)c3cccs3)cc2)c1C`: the inhibition is 13.3% (active).

`Cc1ccccc1S(=O)(=O)NC1OC(=O)C(Cl)=C1Cl` (stereo not given): the inhibition is 9.45%.

On to `CCCN(Cc1cc2ccccc2[nH]c1=O)C(=O)c1cccc([N+](=O)[O-])c1`, for which the inhibition was -2.01%.

`CCP(=O)(c1ccccc1)C(C)(C)O` (stereo not given): the inhibition was 4.81%.

`COc1ccc(C(=O)NC(=S)Nc2ccc(N3CCCC3)cc2)cc1`: the inhibition is -3.46%.

On to `COc1ccc(N2CCN(C(CNC(=O)C(=O)NCCCn3ccnc3)c3cccnc3)CC2)cc1` (stereo not given), for which the inhibition is 4.95%.

On to `CSC1=NSC2=NC(=O)/C(=C\c3coc4ccccc4c3=O)C(=N)N12`, for which the inhibition was 7.97%.

With `Cc1cc(C)c2c(=O)n(CC(=O)N3CCC(N4CCCCC4)CC3)sc2n1`, the inhibition is -2.82%.

Consider `CCC1=NN(C(=O)c2ccc(Br)cc2)C(O)(c2ccccc2)C1` (stereo not given), for which the inhibition was 1.41%.

Turning to `O=[N+]([O-])c1cc(Cl)cc(/C=N/Nc2nc3ccccc3s2)c1O`, the inhibition is 0.98%.

Regarding `O=[N+]([O-])c1c(N2CCN(CCO)CC2)nc2ccccn12`, the inhibition was 15.2% (active).

Turning to `Cc1c(O)c2ccccc2oc1=O`, the inhibition is 1.82%.

As for `CC(=O)Nc1cccc(OCc2ccc(S(=O)(=O)Cc3ccccc3)cc2)c1`, the inhibition is -12.3%.

Turning to `CCCCCCCCCCCC(=O)N/N=C/c1ccco1`, the inhibition was 2.22%.

For `O=c1c2ccccc2n(Cc2ccccc2F)c(=O)n1Cc1ccccc1F`, the inhibition was 4.63%.

As for `COc1cc(NC(=O)Nc2ccc(Cl)c(Cl)c2)c(C(=O)O)cc1OC`, the inhibition was 0.76%.

Take `O=C(NC(Oc1ccccc1)C(Cl)(Cl)Cl)c1ccccc1` (stereo not given): the inhibition is 2.49%.

Turning to `Cc1ccc(-n2ncc3c(=O)n(-c4ccc(C)c(C)c4)c(C)nc32)cc1`, the inhibition was 48.2% (active).

As to `COc1ccc(C(=O)NC(=S)Nc2nc(C)cc(C)n2)cc1Br`, the inhibition is 13.4% (active).

Regarding `COC(=O)c1ccccc1NC(=O)/C=C/c1ccco1`, the inhibition is -3.26%.

As for `C=CCN1C(=O)/C(=C/c2cccs2)C(=O)NC1=S`, the inhibition was 4.18%.

With `CCOc1cc2c(C#N)c(N3CCCC3)nc(N)c2c(N)n1`, the inhibition was 4.64%.

`C#CCCOC(=O)N1C2=NC(C(=O)OC)=C(C(=O)OC)[C@@H]3N(CC=C)c4ccccc4[C@]23C[C@H]1C(=O)OC`: the inhibition was -1.18%.

As to `O=C(CNCC1CCCO1)N1CCCc2ccccc21` (stereo not given), the inhibition was 1.14%.

Turning to `O=C1/C(=C\c2ccc(-c3ccccc3Cl)o2)SC(=S)N1CC1CCCO1` (stereo not given), the inhibition was 7.34%.

For `CCn1c(-c2ccccc2)ccc(C#N)c1=O`, the inhibition was 14.1% (active).

Turning to `COC(=O)c1c(NC(=O)c2nc3ccccc3s2)sc2c1CCN(C(C)=O)C2`, the inhibition is -1.93%.

As to `Cc1ccc(C(=O)NCC(=O)OCC(=O)c2ccc(C)c([N+](=O)[O-])c2)cc1`, the inhibition was -3.78%.

For `CC1=NN(C(=O)CSCc2ccccc2)C(O)(c2ccc(Cl)cc2)C1` (stereo not given), the inhibition is 0.2%.

Regarding `Cc1cc(C)n(-c2cc(N3CCN(S(=O)(=O)c4ccc(Cl)cc4)CC3)ccc2[N+](=O)[O-])n1`, the inhibition was 5.84%.

Regarding `COc1ccccc1N1CCN(CCN2C(=O)CC(=C3c4ccccc4-c4ccccc43)C2=O)CC1`, the inhibition is 4.68%.

Turning to `CCN(CC)C(=S)SC1=CCS(=O)(=O)C1`, the inhibition is -2.51%.

Consider `COc1ccc2nc(NS(=O)(=O)c3ccc(NC(C)=O)cc3)sc2c1`, for which the inhibition is 4.76%.

Usually inhibition stands for the drop in the measured response relative to a control, in per cent.
